Test results reported in PubChem BioAssay (NCATS).
Results filed as inconclusive are left out. Where a call stands in place of a potency, no number is given. The source made the active and inactive calls. Calls follow the shape of the dose curve; as a rule, active = well fitted curve in the direction sought with a large enough effect; inconclusive = small, poorly fitted or top-dose-only effect, or another doubt; inactive = no such curve, though single readings can be large; an effect the other way counts as inactive or inconclusive.

Legend:
[1] = qHTS for Inhibitors of the Aldehyde Dehydrogenase Family (ALDH1A2, ALDH1A3, ALDH2, ALDH3A1) (AID 2061307); also: nearly all actives have a fitted effect of over 50% in size; as to potency: test system not described further here; potency is read from the fitted curve at half-maximal effect
[2] = biological target: Aldehyde dehydrogenase, mitochondrial (Homo sapiens) (UniProt P05091); assay: qHTS for Inhibitors of the Aldehyde Dehydrogenase Family (ALDH2) Primary screen (AID 2061308); also: nearly all actives have a fitted effect of over 55% in size
[3] = biological target: Retinaldehyde dehydrogenase 3 (Homo sapiens) (UniProt P47895); assay: qHTS for Inhibitors of the Aldehyde Dehydrogenase Family (ALDH1A3) Primary screen (AID 2061315)
[4] = biological target: Retinal dehydrogenase 2 (Homo sapiens) (UniProt O94788); assay: qHTS for Inhibitors of the Aldehyde Dehydrogenase Family (ALDH1A2) Confirmation screens (AID 2061314); also: nearly all actives have a fitted effect of over 65% in size; also: potency is read from the fitted curve at half-maximal effect
[5] = biological target: Aldehyde dehydrogenase 1A1 (Homo sapiens) (UniProt P00352); assay: qHTS for Inhibitors of the Aldehyde Dehydrogenase Family (ALDH1A1) Confirmatory screens (AID 2061316); also: nearly all actives have a fitted effect of over 65% in size

SMILES	Potency [1]	Potency [2]	Potency [3]	Potency [4]	Potency [5]
Cc1[nH]c2ccccc2c1C1=C(NCCc2ccc(F)cc2)C(=O)N(C)C1=O	0.896 µM (active)	inactive	inactive		
CCOc1ccc(CCNC(=O)c2cc3c(s2)CCC3)cc1OCC	inactive	inactive	inactive	14.2 µM (active)	
COc1ccc(C2=Nn3c(nnc3-c3cccc(OC)c3OC)SC2)c(OC)c1	2 µM (active)	inactive	inactive	inactive	inactive
COc1ccc(C2Nc3ccccc3C(=O)N2Cc2ccncc2)cc1COc1ccc(NC(C)=O)cc1 (stereo unspecified)	3.57 µM (active)	inactive	inactive	5.04 µM (active)	
